# Reference: PubChem BioAssay (EPA / NIEHS)
# Where “and” joins values, the source holds several entries; their conditions need not be identical. Identical values can stand only once. More than one record can exist for a structure, and the calls need not agree. Calls of active or inactive are those of the source. How the source made its calls: active means hit-call score of the fitted dose curve at least 0.9, where 1 is the maximum; inactive means score below 0.9.
# Experiment: ATG_VDRE_CIS: Attagene CIS-FACTORIAL HepG2 Assay for human Vitamin D Receptor Element (VDRE) (AID 2282968)
# Conditions: HepG2 VDRE cis-reporter transcription, actives raise or lower the signal
# Experimental: ATG_CIS is a cell-based, multiplexed-readout assay that uses HepG2, a human liver cell line, with measurements taken at 24 hours after chemical dosing in a 24-well plate.ATG_VDRE_CIS is one of 52 assay component(s) measured or calculated from the ATG_CIS assay. It is designed to make measurements of mRNA induction, a form of inducible reporter, as detected with fluorescence intensity signals by Reverse transcription polymerase chain reaction (RT-PCR) and Capillary electrophoresis technology.Data from the assay component ATG_VDRE_CIS was analyzed into 1 assay endpoint. This assay endpoint, ATG_VDRE_CIS, was analyzed with bidirectional fitting relative to DMSO as the negative control and baseline of activity. Using a type of inducible reporter, measures of mRNA for gain or loss-of-signal activity can be used to understand the reporter gene at the transcription factor-level as they relate to the gene VDR. Furthermore, this assay endpoint can be referred to as a primary readout, because this assay has produced multiple assay endpoints where this one serves a reporter gene function. To generalize the intended target to other relatable targets, this assay endpoint is annotated to the nuclear receptor intended target family, where the subfamily is non-steroidal.
# Human liver HepG2 cells are transiently transfected with multiple reporter transcription units (MRTUs) in 6-well plates using FuGene 6 reagent (Roche; 3 ml FuGene/1 mg DNA). The MRTU constructs are regulated by a cis-regulating element (promoter). […] A major difference between the CIS and TRANS system is that in CIS activities of endogenous TFs are measured, whereas the TRANS assay evaluates changes in activities of exogenous, chimeric NR-Gal4 proteins. […] At the end of 24 hour incubation, total RNA was isolated using TriZol reagent (Invitrogen). The isolated RNA is then reverse-transcribed using oligo(dT) primer and Mo-MLV reverse transcriptase (Invitrogen) with DNAse I (Ambion) treatment for 30 min. The one-tenth of the produced cDNA was amplified by PCR using Taq DNA polymerase (Invitrogen) and two reporter sequence-specific primers. The PCR products were fluorescently labeled by primer extension with 6-arboxyfluorescein (6-FAM) 5'-labeled reporter sequence-specific primer (2 min at 95 C, 20 s at 68 C and 10 min at 72 C) and these products were digested with 5U of HpaI (New England Biolabs) for 2h at 37 C. The fragments were purified using Qiaquick PCR columns (Qiagen), analyzed on an ABI 3130xL genetic analyzer (Applied Biosystems) with peak positions identified by using a set of X-rhodamine (ROX)-labeled MapMarker1000 molecular weight standards (BioVentures). The raw capillary electrophoresis data was processed using Attagraph software (Attagene).
Structure (SMILES),outcome,AC50
OCCCO,inactive,–
CCC(=O)OC/C=C(\C)CCC=C(C)C,inactive,–
CC(=O)c1ccc(O)cc1,inactive,–
Nc1ccc(O)c(N)c1,inactive,–
CC/C=C\CCOC(C)OCC (stereo not given),inactive,–
CC=CC(=O)C1=C(C)C=CCC1(C)C,inactive,–
CC(C)N1C(=O)c2ccccc2C1=O,inactive,–
CCCC1CCOC(C)S1 (stereo not given),inactive,–
CN1CCc2cccc3c2[C@H]1Cc1ccc(O)c(O)c1-3,inactive,–
CCC(C)(CCCC(C)C)OC(C)=O (stereo not given),inactive,–
N=C1N=C(N)c2ccccc21,inactive,–
CCCCCCCCCCCCOC(C)=O,inactive,–
C=CCOCC(O)CO (stereo not given),inactive,–
NS(=O)(=O)c1cc(C(=O)O)c(NCc2ccco2)cc1Cl,inactive,–
O=C1CCCCCCCCCCCC(=O)OCCO1,inactive,–
CC(CO)(CO)[N+](=O)[O-],inactive,–
c1ccc2c(c1)-c1ccc3ccc4cccc5cc-2c1c3c45,inactive,–
CCO[Si](CC)(OCC)OCC,inactive,–
C[C@]12CC[C@@H]3c4ccc(O)cc4CC[C@H]3[C@@H]1CC[C@@H]2O,inactive,8.99 µM (active) and 4.21 µM (active)
CC(C)COC(=O)c1ccccc1O,inactive,–

Structure (SMILES),outcome,AC50
CC(C)COC(=O)c1ccccc1,inactive,–
C/C=C(\C)C(=O)OC/C=C(\C)CCC=C(C)C,inactive,–
CC(C)C(=O)OCC=Cc1ccccc1,inactive,–
CC1=C(C=O)C(C)(C)CCC1,inactive,–
OCC=Cc1ccccc1,inactive,–
CCCCN(CCO)CCO,inactive,–
NC(=O)c1cnccn1,inactive,–
CNC(=C[N+](=O)[O-])NCCSCc1ccc(CN(C)C)o1,inactive,–
NCCN1CCNCC1,inactive,–
O=C(O)CS,inactive,–
CC(O)CN (stereo not given),inactive,–
COc1ccc(C(C)=O)cc1,inactive,–
CC(=O)c1ccc2ccccc2c1,inactive,–
O=C1CCC(=O)N1,inactive,–
CCCCCCCCCOS(=O)(=O)O,inactive,–
CC(O)COCC(C)O (stereo not given),inactive,–
CC(CCO)CC(C)(C)C (stereo not given),inactive,–
Cc1ccc(C(C)(C)O)cc1,inactive,–
CCCCCCC(C)O (stereo not given),inactive,–
